The values that follow come from PubChem BioAssay (NCI).

About 79,000 compounds went through this panel and 15% of them were active in at least one assay; those are over-represented in the sample as a whole. Values without a mark were called inactive. Active and inactive are the calls of the source. Cut-off read from the data, not from the text of the source: active = growth inhibition above about 70%; inactive = the rest.

A short description of the experiment: NCI Yeast Anticancer Drug Screen. Data for the rad18 strain (AID 177). The following applies: S. cerevisiae rad18 mutant growth inhibition, active compounds read high. The method, then:
Growth inhibition of yeast strains with defined genetic alterations is measured as a screen for potential anti-cancer activity. Selected strains with alterations in DNA damage repair or cell cycle control were exposed to compounds and growth inhibition was measured relative to vehicle treated controls. The strain used in this assay is rad18

On to `COc1cc2c(c(OC)c1OC)-c1c(cc3c(c1OC)OCO3)CC(C)C(C)(O)C2OC(=O)c1ccccc1` (stereo not given), for which the growth inhibition (at 1.2 µM) is -45%; the growth inhibition (at 3.7 µM) was -37%; the growth inhibition (at 11.0 µM) is -26%; the growth inhibition (at 33.0 µM) is -10%; the growth inhibition (at 100.0 µM) was 46%.

For `O=C(c1cc(Br)ccc1O)c1cc(Br)ccc1O`, the growth inhibition was 32% (at 1.2 µM); 89% (active) (at 3.7 µM); 99% (active) (at 11.0 µM); 99% (active) (at 33.0 µM); 99% (active) (at 100.0 µM).

As for `N#CSc1ccc(S(N)(=O)=O)cc1`, the growth inhibition (at 1.2 µM) is -47%; the growth inhibition (at 3.7 µM) is -45%; the growth inhibition (at 11.0 µM) was -57%; the growth inhibition (at 33.0 µM) is 28%; the growth inhibition (at 100.0 µM) is 81% (active).

`Brc1ccc(-c2cc3c(cc2C2SCCS2)OCO3)cc1`: the growth inhibition was -23% (at 1.2 µM); -27% (at 3.7 µM); -29% (at 11.0 µM); 20% (at 33.0 µM); 56% (at 100.0 µM).

`CC(C)C1=CCC2C(=C1)CCC1C(C)(C(=O)O)CCCC21C` (stereo not given) (tested in a mixture with another compound): the growth inhibition reads like this: (at 1.2 µM) -5%; (at 3.7 µM) -9%; (at 11.0 µM) -20%; (at 33.0 µM) 15%; (at 100.0 µM) 88% (active).

Take `CCCCCCCCCCNC(=O)OCC`: the growth inhibition reads like this: (at 1.2 µM) 0%; (at 3.7 µM) 1%; (at 11.0 µM) 18%; (at 33.0 µM) 11%; (at 100.0 µM) 99% (active).

Consider `Cc1ccc(-c2ccc(Nc3c4ccccc4nc4ccccc34)cc2)cn1`, for which the growth inhibition was 0% (at 1.2 µM); -10% (at 3.7 µM); 12% (at 11.0 µM); 89% (active) (at 33.0 µM); 86% (active) (at 100.0 µM).

In the case of `O=C(O)C1CCCCC1c1c2ccc(=O)c(O)c-2oc2c(O)c(O)ccc12` (stereo not given), the growth inhibition was -8% (at 1.2 µM); 5% (at 3.7 µM); 2% (at 11.0 µM); 20% (at 33.0 µM); 80% (active) (at 100.0 µM).
